# Laboratory results: the supplement of paper PMC13380429
# System: Vero E6 infected with SARS-CoV-2
# Assay: inhibition of SARS-CoV-2 cytopathic effect; higher = more antiviral protection, active = above 15
# Conditions: 10000 nM; 48 h
row,SMILES,inhibition of SARS-CoV-2 cytopathic effect
1,CC(C)NCC(O)COc1ccc(COCCOC(C)C)cc1 (configuration not stated) [bisoprolol],-3.25% (inactive)
2,CNC(=O)c1c(-c2ccc(F)cc2)oc2cc(N(CCO)S(C)(=O)=O)c(C3CC3)cc12 [nesbuvir],-3.08% (inactive)
3,COc1ccc(/C=C/C(=O)Nc2ccccc2C(=O)O)cc1OC [tranilast],1.42% (inactive)
4,CC(=O)Oc1cc(C(F)(F)F)ccc1C(=O)O [triflusal],4.74% (inactive)
5,CN(CCOc1ccc(C[C@H](Nc2ccccc2C(=O)c2ccccc2)C(=O)O)cc1)c1ccccn1,-1.74% (inactive)
6,CCc1c(C(=O)NCCc2ccc(N3CCCCC3)cc2)[nH]c2ccc(Cl)cc12,-2.19% (inactive)
7,Cn1cc(-c2ccc3c(c2)CCN3C(=O)Cc2cccc(C(F)(F)F)c2)c2c(N)ncnc21,27.7% (active)
8,COc1ccc(CN2C(=O)C(=O)c3cc(OC(F)(F)F)ccc32)cc1,6.79% (inactive)
9,N#Cc1cc(F)cc(-c2nc(-c3ccc(F)cn3)no2)c1,2.97% (inactive)
10,O=C1NN(C(=O)Nc2ccc(Br)cc2)[C@@H](c2ccccc2)[C@@H]1c1ccccc1,-1.96% (inactive)
11,CN1CCN(C(c2ccccc2)c2ccc(Cl)cc2)CC1 (configuration not stated) [chlorcyclizine],-10.6% (inactive)
12,COCC(=O)O[C@]1(CCN(C)CCCc2nc3ccccc3[nH]2)CCc2cc(F)ccc2[C@@H]1C(C)C [mibefradil],62.1% (active)
13,CNc1ccc([N+](=O)[O-])cc1-n1cnc(-c2ccc(C(F)(F)F)cc2)c1,-0.19% (inactive)
14,Cc1oc(=O)oc1CN1CCN(c2cc3c(cc2F)c(=O)c(C(=O)O)c2n3C(C)S2)CC1 (configuration not stated) [prulifloxacin],-3.69% (inactive)
15,Cc1nc(C)c(C)nc1C [chuanxiongzine],1.87% (inactive)
16,N#Cc1c(N)nc(SCC(N)=O)c(C#N)c1-c1ccc(OCC2CC2)cc1,12.1% (inactive)
17,O=C(O[C@H]1[C@H](OC(=O)c2cccnc2)[C@@H](OC(=O)c2cccnc2)[C@H](OC(=O)c2cccnc2)[C@@H](OC(=O)c2cccnc2)[C@H]1OC(=O)c1cccnc1)c1cccnc1 [inositol-hexanicotinate],0.85% (inactive)
18,CCOC(=O)[C@]12CC1/C(=N\O)c1ccccc1O2 (some centres not stated),-1.39% (inactive)
19,OC[C@H]1O[C@@H](n2cnc3c(NC4CCCC4)ncnc32)[C@H](O)[C@@H]1O [N6-cyclopentyladenosine],1.5% (inactive)
20,CN(C)CC[C@H](CSc1ccccc1)Nc1ccc(S(=O)(=O)NC(=O)c2ccc(N3CCN(Cc4ccccc4-c4ccc(Cl)cc4)CC3)cc2)cc1[N+](=O)[O-],-20.2% (inactive)
21,O=C(O)C1=C[C@@H](O)[C@@H](O)[C@H](O)C1 [shikimic-acid],0.85% (inactive)
22,C[C@]12CC[C@@H]3c4ccc(OC(=O)c5ccccc5)cc4CC[C@H]3[C@@H]1CC[C@@H]2O [estradiol-benzoate],-5.99% (inactive)
23,CC[C@@]1(O)C(=O)OCc2c1cc1n(c2=O)Cc2c-1nc1cc(F)c(C)c3c1c2[C@@H](N)CC3 [exatecan-mesylate],-20.5% (inactive)
24,Cc1cccc(C)c1NC(=O)[C@@H](C)N [tocainide],-4.59% (inactive)
25,Nc1ccn([C@@H]2O[C@@](CO)(CCl)[C@@H](O)[C@H]2F)c(=O)n1,2.59% (inactive)
26,CN(C)CCOC(=O)C(c1ccccc1)C1(O)CCCC1 (configuration not stated) [cyclopentolate],-1.17% (inactive)
27,Cc1ccc(NCCCc2ccccc2)c(N)c1 [NFKB-activation-inhibitor-II],2.24% (inactive)
